# About 83,000 compounds went through this panel and 20% of them were active in at least one assay; those are over-represented in the sample as a whole.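 Step 1: grow cells in 96-well plates. Step 2: add test compound at a single concentration. Step 3: incubate 48 h. Step 4: record percent growth.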 The source made the active and inactive calls. The calls were made as follows: active = growth percent below 10; inactive = the rest.
# System: CCRF-CEM leukemia
# Assay: NCI-60 one-dose screen, 48 h (100 = growth as untreated, 0 = no growth, -100 = all killed)
# Settings: 10 µM unless noted
row,Compound,growth
1,Nc1nc(SCc2ccccc2)c2ncn(C3CCCC3)c2n1,96.3% (inactive)
2,COc1cc(NC(N)=NCC(C)(C)COc2ccc(C(F)(F)F)cc2)cnc1C#N,56% (inactive)
3,CCCCCCCCCCCCCCCC(=O)OCC1OC(n2cnc3c(=S)nc(N)[nH]c32)C(OC(=O)CCCCCCCCCCCCCCC)C1OC(=O)CCCCCCCCCCCCCCC (configuration not stated),15.9% (inactive)
4,O=[N+]([O-])c1cccc(-c2nc3sccn3c2-c2ccnc(NCCCNS(=O)(=O)c3ccc(Br)cc3)n2)c1,18.6% (inactive)
5,COc1ccc(-c2nc(Nc3cc(C)[nH]n3)c3ccccc3n2)cc1,49.3% (inactive)
6,O=C1Nc2c(ccc(Cl)c2Cl)/C1=C/c1cc(Br)c(O)c(Br)c1,69% (inactive)
7,Nc1nc2ccc(-c3nc4ccc5[nH]ncc5c4c4c3CCC4)cc2s1,17.3% (inactive)
8,Cc1cc(Cl)ccc1Nc1nc(C(F)(F)F)ccc1C(=O)N/N=C/c1ccc(F)cc1,4.12% (active)
9,COc1ccc(C(=O)COc2ccc(/C=C3\Oc4ccc(Cl)cc4C3=O)cc2)cc1,122% (inactive)
10,CC[C@@H](C)OC(=O)c1nn(C(C)=O)c2ccccc12,103% (inactive)
11,CCN(CC)c1ccc(/C=C/C2=[N+](C)c3ccccc3C2(C)C)cc1,7.5% (active)
12,CCCCCCCCCCCCCCCC[N+]1(CC)CCCC1,-67% (active)
13,COc1cc(OC)c(/C=C/c2cc[n+](C)c3ccccc23)c(OC)c1,7.13% (active)
14,CC[C@H](Nc1nc(N)nc(C)c1C#N)c1nc2cccc(NCc3ccc(C(=O)NO)cc3)c2c(=O)n1-c1ccccc1,0.318% (active)
15,O=C(CN1CCOCC1)Nc1ccc(Cn2nnc3c2C(=O)c2nnn(Cc4ccc(NC(=O)CN5CCOCC5)cc4)c2C3=O)cc1,-21.4% (active)
16,COc1ccc2[nH]c(=O)c(/C=C/C(=O)c3ccc(Nc4nccc(-c5ccc6ccccc6c5)n4)cc3)cc2c1,86.4% (inactive)
17,OC(c1cccc(C(F)(F)F)c1)c1cnccc1NC1CCCCCC1 (configuration not stated),30.5% (inactive)
18,CNC(=O)c1cc(Oc2ccc3nc(NC(=O)Nc4ccc(CN5CCOCC5)c(C(F)(F)F)c4)sc3c2)ccn1,17.7% (inactive)
19,O=c1c2cccc3c(Nc4ccccn4)ccc(c32)c2nc3ccccc3n12,51.8% (inactive)
20,CC(C)[C@@H]1CC[C@]2(C(=O)NCCCCN=C(N)N)CC[C@]3(C)[C@H](CC[C@@H]4[C@@]5(C)CCC(=O)C(C)(C)[C@@H]5CC[C@]43C)[C@@H]12,37.6% (inactive)
21,Cc1ccc2c(c1)n([O-])c1cc(Cl)ccc1[n+]2=O,34.9% (inactive)
22,CC(C)(C)n1cc(-c2ccnc(NCCCNS(=O)(=O)c3cccc4ccccc34)c2)c(-c2cccc(O)c2)n1,22.1% (inactive)
23,COc1ccc(-c2cc(=O)[nH]c3c(OC)c4ccccc4c(OC)c23)cc1,10.8% (inactive)

# System: MOLT-4 leukemia
# Assay: as above
# Settings: 10 µM unless noted
row,Compound,growth
1,COCCOC(=O)C1=C(C)NC(=S)NC1c1ccc2c(c1)OCO2 (configuration not stated),96.9% (inactive)
2,O=S(=O)(Nc1ccc(F)c(Cl)c1)c1ccc(-c2cnc(C3CC3)o2)cc1,29.5% (inactive)
3,NCCN1CCN(c2nccc(-c3ccc4ccccc4c3)n2)CC1,22.1% (inactive)
4,CCN(CC)Cc1cc(Nc2c3ccc(Cl)cc3nc3c(C)cccc23)ccc1O,-3.97% (active)
5,N#Cc1ccc(NC(=O)Nc2ccc(Cc3ccc(NC(=O)Nc4ccc(C#N)cc4)cc3)cc2)cc1,12.5% (inactive)
6,CCCCNc1ccc2c3c1cccc3c(=O)n1c3ccccc3nc21,69.4% (inactive)
7,O=C1O[C@H]([C@H](O)CO)C(O)=C1O,107% (inactive)
8,CCC(=O)OCc1cccc(OC)c1,87.9% (inactive)
9,Cc1ccc2cnc(N)c(C#Cc3cncc(C(=O)Nc4ccc(CN5CCN(C)CC5)c(C(F)(F)F)c4)c3)c2c1,-54.8% (active)
10,CC#Cc1nc2ccccc2c(=O)[nH]1,19.3% (inactive)
11,COc1cc2c(cc1O)CCc1cc(O)cc(OC)c1-2,74.7% (inactive)
12,CCCCCCCCCCCCS(=O)CC(C)O (configuration not stated),96.7% (inactive)
13,CCN(CC)CCCNc1cccc2c(SCc3ccccc3)ccnc12,-24.2% (active)
14,COc1ccc(/C=C2\N=C3Sc4cc(Cl)ccc4C(=O)N3C2=O)cc1,93.6% (inactive)
15,O=C1C(Cl)=C(Cl)C(=O)c2c1nc1n2CCCC1,9.16% (active)
16,CN1CCN(Cc2ccc(NC(=O)c3cncc(C#Cc4c(N)ncc5ccc(C#N)cc45)c3)cc2C(F)(F)F)CC1,-21.3% (active)
17,Nc1nc(SCc2ccccc2)c2ncn(C3CCCC3)c2n1,113% (inactive)
18,COc1cc(NC(N)=NCC(C)(C)COc2ccc(C(F)(F)F)cc2)cnc1C#N,15.6% (inactive)
19,CCCCCCCCCCCCCCCC(=O)OCC1OC(n2cnc3c(=S)nc(N)[nH]c32)C(OC(=O)CCCCCCCCCCCCCCC)C1OC(=O)CCCCCCCCCCCCCCC (configuration not stated),-24% (active)
20,O=[N+]([O-])c1cccc(-c2nc3sccn3c2-c2ccnc(NCCCNS(=O)(=O)c3ccc(Br)cc3)n2)c1,19.7% (inactive)

row,Compound,growth
1,COc1ccc(-c2nc(Nc3cc(C)[nH]n3)c3ccccc3n2)cc1,69.8% (inactive)
2,O=C1Nc2c(ccc(Cl)c2Cl)/C1=C/c1cc(Br)c(O)c(Br)c1,63.8% (inactive)
3,Nc1nc2ccc(-c3nc4ccc5[nH]ncc5c4c4c3CCC4)cc2s1,18.5% (inactive)
4,Cc1cc(Cl)ccc1Nc1nc(C(F)(F)F)ccc1C(=O)N/N=C/c1ccc(F)cc1,-6.74% (active)
5,COc1ccc(C(=O)COc2ccc(/C=C3\Oc4ccc(Cl)cc4C3=O)cc2)cc1,-17.8% (active)
6,CC[C@@H](C)OC(=O)c1nn(C(C)=O)c2ccccc12,123% (inactive)
7,CCN(CC)c1ccc(/C=C/C2=[N+](C)c3ccccc3C2(C)C)cc1,15.1% (inactive)
8,CCCCCCCCCCCCCCCC[N+]1(CC)CCCC1,-67.3% (active)
9,COc1cc(OC)c(/C=C/c2cc[n+](C)c3ccccc23)c(OC)c1,3.59% (active)
10,CC[C@H](Nc1nc(N)nc(C)c1C#N)c1nc2cccc(NCc3ccc(C(=O)NO)cc3)c2c(=O)n1-c1ccccc1,0.225% (active)
11,O=C(CN1CCOCC1)Nc1ccc(Cn2nnc3c2C(=O)c2nnn(Cc4ccc(NC(=O)CN5CCOCC5)cc4)c2C3=O)cc1,-41.8% (active)
12,COc1ccc2[nH]c(=O)c(/C=C/C(=O)c3ccc(Nc4nccc(-c5ccc6ccccc6c5)n4)cc3)cc2c1,101% (inactive)
13,OC(c1cccc(C(F)(F)F)c1)c1cnccc1NC1CCCCCC1 (configuration not stated),22.6% (inactive)
14,CNC(=O)c1cc(Oc2ccc3nc(NC(=O)Nc4ccc(CN5CCOCC5)c(C(F)(F)F)c4)sc3c2)ccn1,3.75% (active)
15,O=c1c2cccc3c(Nc4ccccn4)ccc(c32)c2nc3ccccc3n12,61.8% (inactive)
16,CC(C)[C@@H]1CC[C@]2(C(=O)NCCCCN=C(N)N)CC[C@]3(C)[C@H](CC[C@@H]4[C@@]5(C)CCC(=O)C(C)(C)[C@@H]5CC[C@]43C)[C@@H]12,38.6% (inactive)
17,Cc1ccc2c(c1)n([O-])c1cc(Cl)ccc1[n+]2=O,-9.08% (active)
18,CC(C)(C)n1cc(-c2ccnc(NCCCNS(=O)(=O)c3cccc4ccccc34)c2)c(-c2cccc(O)c2)n1,7.2% (active)
19,COc1ccc(-c2cc(=O)[nH]c3c(OC)c4ccccc4c(OC)c23)cc1,6.7% (active)

# — PubChem BioAssay (NCI)
